Assay outcomes from PubChem.
D3 antag: blocks the human D3 dopamine receptor; P35462; D3R cells, DiscoveRx beta-arrestin luminescence, antagonist mode; active compounds read low; max response, negative = inhibition, %; actives 2.5% (n = 360,000); in the data active means max response below about -50%; inconclusive means no clear call, values can overlap the other calls
Target sequence (P35462 whole entry, looked up): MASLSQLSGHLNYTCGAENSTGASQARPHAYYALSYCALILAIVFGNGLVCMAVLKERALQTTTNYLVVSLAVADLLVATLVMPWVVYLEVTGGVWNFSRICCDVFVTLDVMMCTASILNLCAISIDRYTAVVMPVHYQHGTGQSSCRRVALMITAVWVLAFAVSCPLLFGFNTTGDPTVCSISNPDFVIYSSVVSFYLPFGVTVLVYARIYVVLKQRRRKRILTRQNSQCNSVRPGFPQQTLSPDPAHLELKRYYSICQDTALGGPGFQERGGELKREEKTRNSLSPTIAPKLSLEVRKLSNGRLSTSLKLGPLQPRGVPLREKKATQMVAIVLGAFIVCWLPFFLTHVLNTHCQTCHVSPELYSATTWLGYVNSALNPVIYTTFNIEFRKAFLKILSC
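Cells expressing the human receptor were seeded at 1500 cells/well, incubated overnight at 37 degrees C in 5% CO2, then exposed to library compounds with dopamine controls for 90 minutes at 37 degrees C before luminescent detection.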
Integrin act MD: integrin-mediated muscular dystrophy alleviation activation | alpha7betagal myoblasts, beta-gal FDG fluorescence, 48 h | Potency, µM (highest dose often 38.3 µM), most hits filed as activators | actives 0.064% (n = 350,000) | AID 624291; active means well fitted activation curve with a large enough effect; inconclusive means small, poorly fitted or top-dose-only effect; inactive means no such curve, though single readings can be large or run the other way; further: nearly all actives have a fitted effect of over 60% in size
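alpha7betagal+/- myoblasts (passage 13, 250/well) treated 48 h at 37C with compounds at 1:260 dilution of DMSO stock. Lysed, then beta-galactosidase activity read as FDG fluorescence (ex 480/em 540) after 30 min, with pre-read for autofluorescence.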
D3 ag: activates the human D3 dopamine receptor; P35462; D3R DiscoveRx beta-arrestin cells, luminescence, 90 min; max activation, %; actives 0.58% (n = 410,000); in the data active means max activation above about 30%
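Cells at 1500/well, incubated overnight, then treated with pinned compounds (dopamine as control) for 90 min at 37 degrees C. DiscoveRx reagent added for 30 - 60 minutes at room temperature; luminescence read.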
Each line names hits and unclear results; the compound was inactive in the other large screens. Shown are actives, neighbours in structure and some others; about 2.9% of the full set was active somewhere.

CCOP(=O)(OCC)C(NC(=O)c1ccc(Cl)cc1)=C(Cl)Cl	none
Cc1ccsc1C(=O)C1CCCN(CCO)C1 (stereo not drawn)	D3 antag inconclusive
CN(C)CC(C(=O)Cc1ccccc1)c1ccccc1 (stereo not drawn)	D3 antag -62.5
CCC(=O)Nc1ccccc1	none
CN1/C(=C\C=C2C(=O)NC(=O)NC2=O)C(C)(C)c2ccccc21	none
Cc1cc(=O)oc2cc(OCC(=O)N3CCC(C(=O)O)(c4ccccc4)CC3)ccc12	none
CCOC(=O)C1(c2ccccc2)CCN(CCC(C#N)(c2ccccc2)c2ccccc2)CC1	D3 antag -72.2 (no result: Integrin act MD)
COc1cc(OC)c(OC)cc1CN1CCN(C(=O)Cc2ccccc2)CC1	none
COc1ccc(C(=O)C2CCCN(Cc3cccc(C)n3)C2)c(OC)c1 (stereo not drawn)	none
COC(=O)C1=C(c2cccc(OC)c2OC)C[C@@H]2CC[C@H]1N2C(=O)NCC1CC1	none
CCCCCSc1cc(OC)c(CCN)cc1OC	none
c1cc2ccc3cccc4ccc(c1)c2c34	none (no result: D3 antag, Integrin act MD)
CCOC(=O)[C@]12Cc3cc(Cl)ccc3[C@H]1N(C1CCCCC1)C(=O)c1cc(OC)ccc12	D3 antag -123.4 (no result: Integrin act MD)
c1ccc2[nH]c(CCNC3CCCCC3)nc2c1	D3 antag -52.8
CCN(CC)C(=O)N[C@H]1C[C@@H]2c3cccc4[nH]cc(c34)C[C@H]2N(C)C1	D3 ag 79.4 (no result: Integrin act MD)
CC(=O)OC1C2CCCC1C(N1CCCC1)CC2 (stereo not drawn)	none
CC(=O)O[C@]1(C)C(=O)OC/C2=C/CN(C)CCC(OC(=O)[C@@](O)(C(C)O)C[C@H]1C)C2=O (stereo partly drawn)	Integrin act MD inconclusive
COc1ccc(C(=O)C2CCCN(Cc3ccc(C)s3)C2)c(OC)c1 (stereo not drawn)	D3 antag -68.9
CC(C)(C)c1o[nH]c(=O)c1CC(N)C(=O)O (stereo not drawn)	none (no result: Integrin act MD)
O=C1NC(=O)C(Cc2cccs2)C(=O)N1	none
CC[C@H]1C[C@@H]2C[C@H]3c4[nH]c5ccc(OC)cc5c4CCN(C2)[C@@H]13	none (no result: D3 antag, Integrin act MD)
CCOc1ccccc1Oc1coc2cc(OC(=O)N(C)C)ccc2c1=O	none
CS(=O)(=O)c1ccc(C2=C(CNC(=O)c3ccncc3)[C@H]3CC[C@@H](C2)N3Cc2ccco2)cc1	none
C[C@@H]([C@@H](O)c1ccccc1)N(C)C(=O)Cc1ccccc1	none
N#CCCn1cc(C(=O)Nc2ccccc2Cl)c(-c2ccc(F)cc2)n1	none
CCCCCCC(C)(C)c1ccc([C@@H]2C[C@H](O)CC[C@H]2CCCO)c(O)c1	D3 ag 69.7 (no result: Integrin act MD)
CCOC(=O)C1(c2ccccc2)CCN(CC(=O)Nc2ccc(C)cc2)CC1	D3 antag -55.7
CO[C@H]1C=CCCC=CC(=O)O[C@H]([C@H](C)C(=O)CCCC2CC(=O)NC(=O)C2)C(C)=C[C@@H](C)[C@@H]1O	none (no result: Integrin act MD)
CCCCn1c(O)c(/C=N/NC(=O)c2ccncc2)c(=O)[nH]c1=S	none
Cc1ccsc1C(=O)C1CCCN(Cc2ccn[nH]2)C1 (stereo not drawn)	D3 antag -62.2, Integrin act MD inconclusive
CCc1nc(N2CCNCC2)c(C#N)c2c1CSC(C)(C)C2	D3 antag -74.0
CCOC(=O)C1=C(N)OC2=C(C(=O)CCC2)C12C(=O)N(C)c1ccccc12 (stereo not drawn)	none
CCOC(=O)C1(c2ccccc2)CCN(CCC(=O)Nc2ccc(C(=O)OC)cc2)CC1	D3 antag -50.9
Fc1ccc2c(c1)nnn2C1CCN(Cc2nnnn2CCc2ccccc2)CC1	D3 antag -74.7
CC1(C)C(C=C(Cl)Cl)C1C(=O)OC(C#N)c1cccc(Oc2ccccc2)c1 (stereo not drawn)	none (no result: D3 antag, Integrin act MD)
CS(=O)(=O)c1ccc(C2=C(CNC(=O)c3ccc([N+](=O)[O-])cc3)[C@H]3CC[C@@H](C2)N3Cc2ccccc2)cc1	D3 antag -85.7
COc1ccc(C(=O)Oc2cccc3cccnc23)cc1S(=O)(=O)N1CCOCC1	none
Brc1cccc(CNCCc2ccc3c(c2)OCO3)c1	D3 antag inconclusive
CN1C(=O)N(C)C(=O)C(NS(=O)(=O)c2ccc(N)cc2)(c2ccccc2)C1=O	none
O=C1N(c2cccc(Cl)c2)C(c2cccnc2)N2CCCN12 (stereo not drawn)	none
COc1ccc2c3c1OC1C(O)C=CC4[C@@H](C2)N(C)CC[C@]314 (stereo partly drawn)	none (no result: Integrin act MD)
COC(=O)C1=C(c2cccc(OCc3ccccc3)c2)C[C@@H]2CC[C@H]1N2C(=O)NCc1ccccc1OC	D3 antag -51.6
CCOC(=O)C1(c2ccccc2)CCN(CCC(=O)Nc2ccc(OC)cc2)CC1	none
CCOC(=O)c1cccc(C2=C(CNC(=O)c3nccs3)[C@H]3CC[C@@H](C2)N3Cc2ccccc2)c1	D3 antag -57.0
Nc1ccc(CC(N)c2csc(Nc3ncccn3)n2)cc1 (stereo not drawn)	none (no result: Integrin act MD)
CC(C)(C)n1c(O)c(C=Nc2ccc3c(c2)CCC3)c(=O)[nH]c1=O	none
CCN(CC)CCO[C@H]1CC[C@@]2(C)C(=CC[C@@H]3[C@@H]2CC[C@]2(C)C(=O)CC[C@@H]32)C1	D3 ag 34.2 (no result: D3 antag, Integrin act MD)
Oc1c(Br)cc(-c2ccccc2)cc1Br	none
CCCCOC(=O)C1=C(N)OC2=C(C(=O)CCC2)[C@]12C(=O)N(C)c1ccccc12	D3 antag -53.7
COC(=O)C1=CO[C@@H](C)[C@H]2CN3CC[C@]4(C(=O)Nc5ccccc54)[C@@H]3C[C@H]12	none
Cc1ccc(CN2Cc3ccc(Br)cc3-n3nncc3C2)cc1	D3 antag -55.5 (no result: Integrin act MD)
Cc1ccccc1N1CCN(C2CCCN(C(=O)COc3ccccc3)C2)CC1 (stereo not drawn)	none
NC(N)=N/N=C/c1ccc(N(c2ccccc2)c2ccccc2)cc1	D3 antag inconclusive
COC(=O)C1CN(C#N)N(c2ccc(Cl)cc2)C12c1ccccc1-c1ccccc12 (stereo not drawn)	D3 antag -76.3
C[C@]12CC[C@H](OS(=O)(=O)O)CC1=CC[C@@H]1[C@@H]2CC[C@]2(C)C(=O)CC[C@@H]12	none (no result: Integrin act MD)
CCOC(=O)[C@]12Cc3cc(C)ccc3[C@H]1N(C1CCCCC1)C(=O)c1ccccc12	D3 antag inconclusive (no result: Integrin act MD)
C=CCN1CC[C@]23c4c5ccc(O)c4OC2C(O)C=CC3[C@H]1C5 (stereo partly drawn)	D3 antag -109.7 (no result: Integrin act MD)
C1CCC2S[C@H]3CCCCC3NC2C1 (stereo partly drawn)	none
CCOC(=O)[C@]12Cc3ccc(C)cc3[C@H]1N(C1CCCCC1)C(=O)c1cc(OC)ccc12	D3 antag inconclusive (no result: Integrin act MD)
CCCC/C(C)=C/[C@@H](NP(=O)(c1ccccc1)c1ccccc1)c1ccccc1	none
CCCCCCCSc1cc(OC)c(CCN(C)C)cc1OC	D3 antag -65.7
Cc1ccsc1C(=O)C1CCCN(Cc2cnn(C)c2)C1 (stereo not drawn)	D3 antag inconclusive
C[n+]1c(-c2ccccc2)cc(CCCCc2cc(-c3ccccc3)[n+](C)c(-c3ccccc3)c2)cc1-c1ccccc1	D3 antag -73.5
c1ccc2c(CCNC3CCCCC3)c[nH]c2c1	none
COC(=O)C1=C(c2cccc(OCc3ccccc3)c2)C[C@@H]2CC[C@H]1N2C(=O)NCc1ccc([N+](=O)[O-])cc1	none
CC1(C)C(C(=O)N2CCN(c3ccc(Cl)cc3)CC2)C1(C)C	Integrin act MD inconclusive
COc1ccc(F)cc1C(=O)C1CCCN(Cc2cnc(C)s2)C1 (stereo not drawn)	D3 antag inconclusive
COC(=O)C1=C(c2cccc(OCc3ccccc3)c2)C[C@@H]2CC[C@H]1N2C(=O)NCc1ccccc1	none
COC(=O)C1=C(c2cccc(OCc3ccccc3)c2)C[C@@H]2CC[C@H]1N2C(=O)NCc1ccc(OC)cc1	D3 antag -67.7
